Shown are actives, neighbours in structure and some others; about 1.3% of the full set was active somewhere.
LYPLA1 inh – LYPLA1 inhibitors, primary screen, counter-screen for PME1 inhibitor project, biochemical, fluorescence polarization, FP-Rh probe ABPP; Acyl-protein thioesterase 1 (Homo sapiens), O75608; recombinant LYPLA1; inhibition, % at 5.9 µM; AID 2174, 2009; 0.16% of 320,000 active;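 active = inhibition above the mean of all tested compounds plus 3 SD, set per campaign, cut at about 14% in these data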;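 note: inhibitors block serine hydrolase probe labeling of LYPLA1 so polarization falls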
Target sequence (O75608 whole entry, looked up): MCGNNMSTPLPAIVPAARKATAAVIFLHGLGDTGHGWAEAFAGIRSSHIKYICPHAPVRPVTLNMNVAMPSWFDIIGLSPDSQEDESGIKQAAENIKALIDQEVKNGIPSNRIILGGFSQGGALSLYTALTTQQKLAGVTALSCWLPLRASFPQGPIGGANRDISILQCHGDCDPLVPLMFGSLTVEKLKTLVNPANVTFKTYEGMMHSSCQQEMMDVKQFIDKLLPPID
Fam108B inh – mouse Fam108B serine hydrolase inhibitors, primary screen, counter-screen for RBBP9 inhibitor project, biochemical, fluorescence polarization; 0.33% of 300,000 active; inhibition, % at 9.51 µM; recombinant Fam108B, FP-Rh probe fluorescence polarization;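 active = inhibition above the screen mean inhibition plus 3 SD, computed separately per campaign, cut at about 18% in these data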;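 note: inhibitors lower polarization as less probe binds the enzyme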
PREPL inhibitor – PREPL enzyme inhibitors, primary screen, biochemical, fluorescence polarization; Prolyl endopeptidase-like (Homo sapiens), Q4J6C6; recombinant PREPL, fluorescence polarization activity-based probe; inhibition, % at 5.96 µM; 0.68% of 320,000 active; AID 2751, 2010; in the data active = inhibition above about 43%
LYPLA2 inh – LYPLA2 inhibitors, primary screen, counter-screen for PME1 inhibitor project, biochemical, fluorescence polarization, FP-Rh probe ABPP; Acyl-protein thioesterase 2 (Homo sapiens), O95372; recombinant LYPLA2; inhibition, % at 5.9 µM; 0.38% of 320,000 active; AID 2177, 2009;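 active = inhibition above the screen-wide mean plus 3 SD, limit set per campaign, cut at about 26% in these data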
PME-1 primary – PME-1 inhibitors via competitive probe labeling, primary screen, biochemical, fluorescence polarization, FP-Rh probe, HTS. recombinant PME-1. inhibition, % at 5.9 µM. 0.53% of 320,000 active;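 active = inhibition above the campaign mean of all compounds plus 3 SD, cut at about 26% in these data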;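 note: competitive labeling of PME-1 active site by serine hydrolase directed probe; inhibitors block probe labeling so polarization falls and inhibition rises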
Target sequence (Q9Y570 whole entry, looked up): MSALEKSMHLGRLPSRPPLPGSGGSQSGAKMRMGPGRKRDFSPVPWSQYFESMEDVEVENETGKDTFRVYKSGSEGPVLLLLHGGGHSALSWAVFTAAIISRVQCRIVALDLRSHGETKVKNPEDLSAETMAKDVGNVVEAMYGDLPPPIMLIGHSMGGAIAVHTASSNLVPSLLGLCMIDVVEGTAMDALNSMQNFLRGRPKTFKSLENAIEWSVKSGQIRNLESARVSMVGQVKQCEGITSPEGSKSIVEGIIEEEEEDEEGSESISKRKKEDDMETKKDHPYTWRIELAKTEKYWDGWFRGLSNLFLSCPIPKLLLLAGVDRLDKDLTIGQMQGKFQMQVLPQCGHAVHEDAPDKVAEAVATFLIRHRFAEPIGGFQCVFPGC
Of the large screens only hits and unclear results are named; the others gave an inactive call.

COc1cc(/C=C(\C#N)c2nc3ccccc3[nH]2)ccc1OC(=O)c1ccco1	PREPL inhibitor 79.6
CCOC(=O)c1sc(Nc2nc3cc4c(cc3s2)OCO4)cc1C	PME-1 primary 60.9
COc1cccc(N2CCN(S(=O)(=O)c3ccc4c(c3)NC(=O)CS4)CC2)c1	none
O=C(N=Nc1c(O)n(Cc2ccccc2)c2ccccc12)c1cc2ccccc2cc1O	PME-1 primary 51.1
O=C(CSc1nc2ccccc2o1)Nc1ccc(N2CCOCC2)cc1	PREPL inhibitor 43.6
COc1ccccc1N1CCN(C(=O)C2CCN(S(=O)(=O)c3ccc(C)cc3)CC2)CC1	PME-1 primary 41.1
Cc1ccccc1NC(=O)Cc1nc(COC(=O)c2cccc([N+](=O)[O-])c2)cs1	none
Cc1sc2nc(-c3ccc(Br)cc3)oc(=O)c2c1C	none
C/C(=N\NC(=O)c1ccc(-n2cnnn2)cc1)c1ccc(C)cc1	none (no result: Fam108B inh)
O=C1/C(=C/Nc2ccc3c(c2)OCO3)CCc2ccccc21	PME-1 primary 30.3
COc1ccc(-c2cc(-c3ccc(C)cc3)n[nH]2)c(O)c1	PME-1 primary 47.3
COc1ccc(-n2c(C)cc(C(=O)COc3ccc(C)nc3[N+](=O)[O-])c2C)cc1	LYPLA2 inh 26.4
CC(C)C[C@H](NC(=O)C1CCN(C(=O)[C@H](Cc2ccccc2)NC(=O)OC(C)(C)C)CC1)C(=O)O	none
O=[N+]([O-])CC(=Nc1ccc(Cl)cc1)N/N=C\c1oc(O)c2ccccc12	PME-1 primary 52.0
Cc1ccc(C(=O)NCC(=O)OCC(=O)NCC(F)(F)F)cc1	none
COc1ccc(-n2nc(C(=O)NCC(=O)N3CCCC3)c3ccccc3c2=O)c(OC)c1	none
Cc1cc(O)c(C=O)c2c1C(=O)Oc1c(CO)c(O)c3c(c1O2)C(O)OC3=O (configuration not stated)	PREPL inhibitor 44.8
COc1c(S(=O)(=O)NCCN2CCOCC2)ccc(Cl)c1Cl	PREPL inhibitor 43.8
CCOc1cc(C(c2c(C)[nH][nH]c2=O)c2c(C)[nH][nH]c2=O)ccc1OC(=O)c1cccc([N+](=O)[O-])c1	PREPL inhibitor 86.2
Cc1cc(N/N=C/c2ccccc2O)c2ccccc2n1	none
COC(=O)c1ccc(OCCN2CCCCCC2)cc1	none
COc1ccc(C2CC(c3ccc(OC)c(OC)c3)=NN2S(C)(=O)=O)cc1 (configuration not stated)	PME-1 primary 32.9
CCOC(=O)c1ccc(CC(=O)c2ccc(O)cc2O)o1	none
O=C(C1=C[C@H](c2ccc(C(F)(F)F)cc2)C[C@H](OCc2ccc(CO)cc2)O1)N1CCOCC1	none
COc1cc(/C=N/NC(=O)[C@H](Cc2c[nH]c3ccccc23)NC(=O)OCC(C)C)cc([N+](=O)[O-])c1O	PME-1 primary 29.8
CN(c1ccccc1)c1ccc(/C=N/NC(=O)CC#N)cc1	PREPL inhibitor 50.3
CCOC(=O)N1CC=C2C(C#N)=C(N)C(C#N)(C#N)[C@H](c3ccccc3OCC)[C@H]2C1	PME-1 primary 27.1
COc1ccc2c(c1)CC/C(=C\Nc1ccc3c(c1)OCO3)C2=O	PME-1 primary 31.8
O=C(O)c1cccc(NC(=S)NC(=O)c2ccc(-c3ccc(Cl)cc3)o2)c1	LYPLA2 inh 28.2
c1ccc2sc(Nc3nc4cc5c(cc4s3)OCO5)nc2c1	PME-1 primary 47.2
CC(Sc1ccc(S(=O)(=O)N2CCOCC2)cn1)c1ccccc1Cl (configuration not stated)	none (no result: LYPLA1 inh, Fam108B inh, LYPLA2 inh, PME-1 primary)
Cc1cc(C)n2nc(SCCOc3ccccc3)nc2n1	none
CCOc1ccc(Nc2ncnc3c2cnn3C)cc1	none
COc1ccc(/C=N/Nc2cc(C)nc(-n3nc(C)cc3C)n2)c(OC)c1	PME-1 primary 54.3
Cc1cc(C(=O)CC#N)c(C)n1-c1ccc(OC(F)F)cc1	PME-1 primary 36.1
Nc1ccc(Br)c2c1C(=O)c1ccccc1C2=O	PME-1 primary 26.3
CC1=C(C#N)C(=O)N(C2CCS(=O)(=O)C2)C(=O)/C1=C\c1ccco1 (configuration not stated)	Fam108B inh 64.6
CCCCN(C)CCCNC(=O)CN1N=C(c2ccc(Cl)cc2)CCC1=O	none
Oc1c(C=Nc2cccc3cccnc23)sc2ccccc12	PREPL inhibitor 44.9
Cc1ccc(N=Nc2c(N)n(-c3ccccc3)[nH]c2=O)cc1	PME-1 primary 35.1
N#CC(C#N)=NNc1ccc(S(=O)(=O)N2CCCCC2)cc1	PME-1 primary 28.4
COc1ccc(-n2c(SCC(=O)C(C)(C)C)nc3c(sc(=S)n3-c3ccccc3)c2=O)c(OC)c1	none
CC1=C([N+](=O)[O-])C(c2cccc(Br)c2)C2=C(N1)c1ccccc1C2=O (configuration not stated)	PME-1 primary 33.5
CCCCCCOc1ccc(C(=O)O)cc1	none
COC(=O)c1sc(NC(=O)C(C)C)c(C(=O)OC)c1C	none
C=C1CCC2[C@](C)(CO[C@@H]3O[C@H](CO)[C@@H](O)[C@H](O)[C@H]3O)CCC[C@@]2(C)[C@@H]1CCC1=CCOC1=O (some centres not stated)	none
O=C(c1ccc2c(c1)OCO2)N1CCCC(c2ccccc2)C1 (configuration not stated)	PME-1 primary 33.0
CCOc1cc(/C=C(/C#N)c2nc3ccccc3[nH]2)ccc1OCc1ccc(C(=O)O)o1	PREPL inhibitor 59.5
COc1ccccc1CNC(=O)CNC(=O)[C@@H]1Cc2ccccc2CN1	none
CCOC(=O)N1CC=C2C(C#N)=C(N)C(C#N)(C#N)[C@H](c3ccc(OC(C)C)c(OCC)c3)[C@H]2C1	PME-1 primary 41.4
O=S(=O)(Nc1ccccc1N1CCOCC1)c1ccc(Cl)cc1	none (no result: Fam108B inh)
CCCCCCOc1ccc(C(=O)n2cnc(N)n2)cc1	PREPL inhibitor 71.6
NS(=O)(=O)c1ccc(-n2nncc2-c2ccco2)cc1	none
CCCNC(=O)Cn1cnc2sc(C(=O)N3CCN(Cc4ccc5c(c4)OCO5)CC3)c(C)c2c1=O	none
CC(C)c1nnc(NC(=O)CCC(=O)N2CCN(c3ccc(F)cc3)CC2)s1	none
CCOC(=O)c1sc2nc(CC(=O)OC)nc(N3CCN(c4ccc(OC)cc4)CC3)c2c1C	PREPL inhibitor 48.1
COc1ccc(/C=N/N=C/c2ccc(OC)c(OC)c2)cc1OC	none
COC(=O)c1ccc(NC(=O)C(=O)N2CCN(C(=S)Nc3ccccc3OC)CC2)cc1	none
N#CC1=C(N)C(C#N)(C#N)C(c2ccncc2)C2CN(C(=O)OCc3ccccc3)CC=C12 (configuration not stated)	PME-1 primary 31.4
CN1/C(=C/C=C(C#N)C#N)C(C)(C)c2ccccc21	PME-1 primary 50.7
O=S(=O)(Nc1c(S(=O)(=O)c2ccccc2)c2nc3ccccc3nc2n1C1CCCCC1)c1ccccc1	none

Source: PubChem
